Results as given in PubChem BioAssay (NCATS).
Where “and” joins values, the source holds several entries; their conditions need not be identical. Equal entries are not always repeated. Results filed as inconclusive are left out. Calls of active or inactive are those of the source. Calls follow the shape of the dose curve; as a rule, active = well fitted curve in the direction sought with a large enough effect; inconclusive = small, poorly fitted or top-dose-only effect, or another doubt; inactive = no such curve, though single readings can be large; an effect the other way counts as inactive or inconclusive.

Experiments:
[1] = Viability qHTS for spleen associated tyrosine kinase inhibitor (SYKi) naive MV4-11 cells (AID 1963823); also: nearly all actives have a fitted effect of over 40% in size; also: potency is read from the fitted curve at half-maximal effect
How it was run: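 qHTS, SYK inhibitor-naive MV4-11; 500 cells/well; 72 hr compound exposure, 37 C; CellTiter-Glo added, 10 min RT; luminescence read.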

[2] = Viability qHTS for spleen associated tyrosine kinase inhibitor (SYKi) drug resistant MV4-11 cells (AID 1963824); also: nearly all actives have a fitted effect of over 35% in size; also: potency is read from the fitted curve at half-maximal effect
How it was run: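 SYK inhibitor-resistant MV4-11 AML cells, 500 per well, added to predispensed compounds and incubated 72 hr at 37 C, 5% CO2. Viability measured by CellTiter-Glo luminescence after 10 min at room temperature.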

[3] = Quantitative highthroughput screen to assess conditional lethalithy of SEM cells grown in Human Plasma-Like Medium with dialyzed fetal bovine serum (HPLM+ds) (AID 1963882); also: nearly all actives have a fitted effect of over 35% in size; also: potency is read from the fitted curve at half-maximal effect; as to Viability: series mostly up to about 46 µM
How it was run: (§1)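 Each medium arm—HPLM with 10% dialyzed FBS, or RPMI1640 with 5 mM glucose and 10% untreated or dialyzed FBS—was screened against an 11-point, 3-fold compound titration for 48 h at 37 °C, with CellTiter-Glo luminescence as endpoint.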

[4] = Quantitative highthroughput screen to assess conditional lethalithy of P12 Ichikawa cells grown in Human Plasma-Like Medium with dialyzed fetal bovine serum (HPLM+ds) (AID 1963879); conditions: Potency: viability; also: series mostly up to about 46 µM; nearly all actives have a fitted effect of over 35% in size
How it was run: as §1

[5] = Cellular viability qHTS for adrenocortical cancer (ACC) cell line SW-13 (AID 1963989); conditions: SW-13 ACC cells viability, CellTiter-Glo, 48 h; activity (max response): hits give low values; also: nearly all actives have a fitted effect of over 65% in size; also: potency is read from the fitted curve at half-maximal effect;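 as to activity (max response): cells grown in serum-free medium with ITS supplement; % is scaled to controls: 0 for no effect and ±100 for the full control effect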
How it was run: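 Here, serum-free SW-13 cultures were dosed up to 46 uM. Following 48 h, ATP-dependent luminescence (CellTiter-Glo) reported viable cells, and logistic modeling produced IC50 values.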

[6] = Quantitative highthroughput screen to assess conditional lethalithy of NOMO1 cells grown in RPMI1640 with dialyzed fetal bovine serum (RPMI+ds) (AID 1963877); also: nearly all actives have a fitted effect of over 30% in size; also: potency is read from the fitted curve at half-maximal effect;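 as to Viability: series mostly up to about 46 µM; 100% = DMSO control wells and 0% = empty wells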
How it was run: as §1

[7] = Quantitative highthroughput screen to assess conditional lethalithy of SEM cells grown in RPMI1640 with unreated serum (RPMI+s) (AID 1963883); also: nearly all actives have a fitted effect of over 35% in size; also: potency is read from the fitted curve at half-maximal effect;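 as to Viability: 100% = DMSO wells and 0% = empty wells without cells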
How it was run: as §1

[8] = Quantitative highthroughput screen to assess conditional lethalithy of SEM cells grown in RPMI1640 with dialyzed fetal bovine serum (RPMI+ds) (AID 1963884); also: nearly all actives have a fitted effect of over 35% in size; also: potency is read from the fitted curve at half-maximal effect;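 as to Viability: series mostly up to about 46 µM; 100% = DMSO control wells and 0% = empty wells without cells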
How it was run: as §1

[9] = Cellular viability qHTS for adrenocortical cancer (ACC) cell line NCI-H295R (AID 1963990); also: nearly all actives have a fitted effect of over 60% in size; also: potency is read from the fitted curve at half-maximal effect
How it was run: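 Viability of NCI-H295R after 48 h of treatment (final up to 46 uM) measured through cellular ATP luminescence.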

[10] = Quantitative highthroughput screen to assess conditional lethalithy of NOMO1 cells grown in RPMI1640 with untreated serum (RPMI+s) (AID 1963876)
How it was run: as §1

[11] = Quantitative highthroughput screen to assess conditional lethalithy of P12 Ichikawa cells grown in RPMI1640 with untreated serum (RPMI+s) (AID 1963881); conditions: Potency: viability; also: nearly all actives have a fitted effect of over 35% in size; also: potency is read from the fitted curve at half-maximal effect;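 as to Viability: series mostly up to about 46 µM; 100% = DMSO wells and 0% = empty wells without cells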
How it was run: as §1

[12] = Quantitative highthroughput screen to assess conditional lethalithy of P12 Ichikawa cells grown in RPMI1640 with dialyzed fetal bovine serum (RPMI+ds) (AID 1963880); conditions: Potency: P12-Ichikawa viability
How it was run: as §1

[13] = Quantitative highthroughput screen to assess conditional lethalithy of NOMO1 cells grown in Human Plasma-Like Medium with dialyzed fetal bovine serum (HPLM+ds) (AID 1963878)
How it was run: as §1

CNC(=O)N1N=C(c2ccc(N)cc2)c2cc3c(cc2CC1C)OCO3 (stereo unspecified)
active: Potency [1] 1.84 µM | Potency [2] 2.31 µM | Potency [3] 10.5 µM

COc1cc(OC)c(OC)cc1C=O
inactive: Potency [1] | Potency [2] | Potency [4] | Potency [3] | activity (max response) [5] 8.71%

CCNC(=O)C[C@@H]1N=C(c2ccc(Cl)cc2)c2cc(OC)ccc2-n2c(C)nnc21
active: Potency [1] 411 nM and 417 nM | Potency [2] 461 nM and 417 nM | Potency [6] 9.35 µM | Potency [7] 1.05 µM | Potency [8] 1.05 µM
inactive: activity (max response) [5] -15.2% | Potency [9]

C[C@@H]1C[C@@H]([C@H](O)CC2CC(=O)NC(=O)C2)C(=O)[C@@H](C)C1
active: Potency [1] 376 nM and 417 nM | Potency [2] 841 nM and 590 nM | Potency [10] 1.66 µM | Potency [6] 1.66 µM | Potency [11] 0.264 µM | Potency [3] 0.418 µM | Potency [5] 1.84 µM and 1.78 µM | Potency [9] 920 nM and 1 µM

CN1CCN(c2ccc([N+](=O)[O-])c3no[n+]([O-])c23)CC1
inactive: Potency [12] | Potency [11] | activity (max response) [5] 1.98%
active: Potency [1] 8.33 µM | Potency [2] 8.33 µM

Cc1c(C(=O)Nc2cccc(C(F)(F)F)c2)cc(-c2ccccc2)n1CCCN1CCOCC1
inactive: Potency [13]
active: Potency [1] 14.6 µM | Potency [2] 16.6 µM

O=C(N[C@H]1CN2CCC1CC2)c1ccc(Cl)cc1
inactive: Potency [1] | Potency [2] | Potency [6] | Potency [4] | Potency [12] | Potency [3] | activity (max response) [5] 3.8% | Potency [9]

CCOP(=O)(OCC)C(C)NC(=O)N(CCCl)N=O (stereo unspecified)
active: Potency [2] 16.6 µM
inactive: Potency [1] | Potency [6] | Potency [4] | Potency [11] | Potency [3] | Potency [7] | activity (max response) [5] 3.2% | Potency [9]

O=C(Oc1ccc([N+](=O)[O-])cc1)N1CCN(Cc2cccc(Oc3ccccc3)c2)CC1
active: Potency [1] 16.4 µM | Potency [2] 13.2 µM
inactive: Potency [4] | Potency [12] | Potency [11] | Potency [3] | Potency [8]

CCCC(C)(COC(N)=O)COC(=O)NC(C)C (stereo unspecified)
inactive: Potency [1] | Potency [2] | Potency [6] | Potency [4] | Potency [7] | activity (max response) [5] 8.8% | Potency [9]

COC[C@H]1OC(=O)c2coc3c2[C@@]1(C)C1=C(C3=O)C2CCC(=O)[C@@]2(C)C[C@H]1OC(C)=O (stereo partly specified)
inactive: Potency [6] | Potency [4] | Potency [11]
active: Potency [1] 14.6 µM and 3.32 µM | Potency [2] 16.4 µM and 3.72 µM

Cc1[nH]ncc1-c1cc2nc([C@@H]3CC4CCN3CC4)[nH]c(=O)c2s1
active: Potency [1] 3.32 µM | Potency [2] 4.17 µM | Potency [5] 28.2 µM | Potency [9] 28.2 µM

O=C(O)CCCc1ccc(N(CCCl)CCCl)cc1
inactive: Potency [1] | Potency [2] | activity (max response) [5] 1.67% and -8.76% | Potency [9]

Clc1cccc(SC2CCNCC2)n1
inactive: Potency [1] | Potency [2] | activity (max response) [5] 3.75%

O=C(O)C(Cl)Cl
inactive: Potency [1] | Potency [2] | activity (max response) [5] 11.1%

C=CCN1CC[C@]23CCCC[C@H]2[C@H]1Cc1ccc(O)cc13
inactive: Potency [1] | Potency [2] | activity (max response) [5] -5.85% | Potency [9]

Clc1ccc(COC(Cn2ccnc2)c2ccc(Cl)cc2Cl)cc1 (stereo unspecified)
active: Potency [1] 8.33 µM | Potency [2] 8.33 µM | Potency [5] 25.1 µM | Potency [9] 22.4 µM

[N-]=[N+]=CC(=O)OC[C@H](N)C(=O)O
inactive: Potency [1] | Potency [2] | activity (max response) [5] -8.61% | Potency [9]

COc1cc(N)c(Cl)cc1C(=O)NC1CN2CCC1CC2 (stereo unspecified)
inactive: Potency [1] | Potency [2] | activity (max response) [5] -1.3% | Potency [9]

CC(C)NCC(O)c1ccc(N)c(C#N)c1 (stereo unspecified)
inactive: Potency [1] | Potency [2] | activity (max response) [5] 6.97% | Potency [9]

O=C(CCl)c1ccc(Cl)cc1Cl
inactive: Potency [1] | Potency [2] | activity (max response) [5] -3.67%

O=C(O)CCCCCCNC1c2ccccc2CCc2ccccc21
active: Potency [1] 0.473 µM
inactive: Potency [2] | activity (max response) [5] 1.72% | Potency [9]

Nc1ccc(Cl)cc1
inactive: Potency [1] | Potency [2] | activity (max response) [5] 5.53% | Potency [9]

COc1ccc2c(c1OC)C(=O)O[C@H]2[C@@H]1c2cc3c(cc2CCN1C)OCO3
inactive: Potency [1] | Potency [2] | activity (max response) [5] 8.92% | Potency [9]

CC1(C)C(C=C(Cl)Cl)C1C(=O)OC(C#N)c1cccc(Oc2ccccc2)c1 (stereo unspecified)
inactive: Potency [2] | activity (max response) [5] 4.33% | Potency [9]
active: Potency [1] 2.66 µM

CCCCCCCCCC(=O)O[C@H]1CC[C@H]2[C@@H]3CCC4=CC(=O)CC[C@@H]4[C@H]3CC[C@]12C
inactive: Potency [1] | Potency [2] | activity (max response) [5] 6.32%

CC(=O)NC1CCSC1=O (stereo unspecified)
inactive: Potency [1] | Potency [2] | activity (max response) [5] 9.14% | Potency [9]

C[C@@]12OC(=O)[C@]1([C@@H](O)[C@@H]1C=CCCC1)NC(=O)[C@@H]2CCCl
active: Potency [1] 0.0209 µM | Potency [2] 0.0235 µM | Potency [5] 0.501 µM | Potency [9] 0.398 µM

CC(C)(C)NCC(O)c1ccccc1Cl (stereo unspecified)
inactive: Potency [1] | Potency [2] | activity (max response) [5] 3.76%

CC(=O)C1CCOC1=O (stereo unspecified)
inactive: Potency [1] | Potency [2] | activity (max response) [5] 9.4% | Potency [9]

COC[C@H]1OC(=O)c2coc3c2[C@@]1(C)C1=C(C3=O)[C@@H]2CC[C@H](O)[C@@]2(C)C[C@H]1OC(C)=O
inactive: activity (max response) [5] -16.1%
active: Potency [1] 1.66 µM | Potency [2] 1.66 µM
